Measurements taken from PubChem BioAssay (NCATS).
Inconclusive results are not listed. The source made the active and inactive calls. Unless noted, calls follow the shape of the dose curve; as a rule, active = well fitted curve in the direction sought with a large enough effect; inconclusive = small, poorly fitted or top-dose-only effect, or another doubt; inactive = no such curve, though single readings can be large; an effect the other way counts as inactive or inconclusive.

How the values were obtained:
[1] = target: Ubiquitin carboxyl-terminal hydrolase 2 (Homo sapiens) (UniProt O75604); assay: qHTS Validation Assay for Inhibitors of Ubiquitin-specific Protease USP2a Using CHOP2 as the Reporter (AID 463106)
Sequence of Ubiquitin carboxyl-terminal hydrolase 2 (Homo sapiens) (O75604 whole entry, looked up): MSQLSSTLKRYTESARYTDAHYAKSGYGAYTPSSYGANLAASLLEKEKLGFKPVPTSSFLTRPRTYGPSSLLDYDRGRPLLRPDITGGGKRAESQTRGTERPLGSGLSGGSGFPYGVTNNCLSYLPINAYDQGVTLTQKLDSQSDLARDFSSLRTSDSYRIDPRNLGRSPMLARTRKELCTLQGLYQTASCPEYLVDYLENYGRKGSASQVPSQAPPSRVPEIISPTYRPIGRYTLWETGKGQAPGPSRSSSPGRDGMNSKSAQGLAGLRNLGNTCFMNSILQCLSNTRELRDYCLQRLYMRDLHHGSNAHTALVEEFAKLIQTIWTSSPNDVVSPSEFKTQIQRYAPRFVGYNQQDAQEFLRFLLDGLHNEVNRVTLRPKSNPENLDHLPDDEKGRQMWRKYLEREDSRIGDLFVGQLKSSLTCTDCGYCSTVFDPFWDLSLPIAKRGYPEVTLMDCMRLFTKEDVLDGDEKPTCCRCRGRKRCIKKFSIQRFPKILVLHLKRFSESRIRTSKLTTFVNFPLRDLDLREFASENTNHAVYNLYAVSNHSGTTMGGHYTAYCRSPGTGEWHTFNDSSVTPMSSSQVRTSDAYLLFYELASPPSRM
Method in brief: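 Fluorescence read-out at Ex 485nm/Em 531nm after 60min RT, following addition of 25nM Ub-CHOP2 plus 25nM reporter substrate to USP2 core (10nM) pretreated 30min with compound. Data normalized to NEM full inhibition; concentration-response curves fitted.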

[2] = target: DNA polymerase III PolC-type (Bacillus subtilis (strain 168)) (UniProt P13267); assay: qHTS Validation Assay for the Inhibitors of DNA Replication in Gram-Positive Bacteria (AID 485295); also: potency is read from the fitted curve at half-maximal effect
Method in brief: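 Inhibition of DNA synthesis by the reconstituted PolC holoenzyme, monitored through PicoGreen staining of dsDNA formed from ssM13Gori, dNTPs and NTPs, with compound preincubation and room-temperature reaction.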

[3] = target: Tumor susceptibility gene 101 protein (Homo sapiens) (UniProt Q99816); assay: qHTS Validation Assay for Iinhibitors of HIV-1 Budding by Blocking the Interaction of PTAP/TSG101 (AID 485342; calls by dose curve)
Sequence of Tumor susceptibility gene 101 protein (Homo sapiens) (Q99816 whole entry, looked up, the tested form may be a part): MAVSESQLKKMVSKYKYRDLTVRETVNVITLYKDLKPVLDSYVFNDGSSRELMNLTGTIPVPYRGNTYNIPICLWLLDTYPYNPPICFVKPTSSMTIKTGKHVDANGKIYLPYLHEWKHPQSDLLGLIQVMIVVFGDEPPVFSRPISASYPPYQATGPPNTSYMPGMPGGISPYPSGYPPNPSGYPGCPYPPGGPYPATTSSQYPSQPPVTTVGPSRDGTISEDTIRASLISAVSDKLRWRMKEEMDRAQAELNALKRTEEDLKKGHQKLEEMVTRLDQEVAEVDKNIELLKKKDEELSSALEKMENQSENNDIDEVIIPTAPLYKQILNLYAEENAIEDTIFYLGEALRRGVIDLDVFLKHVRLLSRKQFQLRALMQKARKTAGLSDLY
Method in brief: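 Compound wells held the Tsg101 binding domain (10 uM) and a FITC-conjugated PTAP peptide (50 nM) in buffer at pH 7.5 containing 0.15 M NaCl and 0.01% Tween 20; polarization was recorded after 20 min, r.t.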

[4] = qHTS Validation Assay to Find Inhibitors of Chronic Active B-Cell Receptor Signaling (AID 485345; active = well fitted curve in the direction sought with a large enough effect in the main read-out, with a control signal flat, not every such curve was filed as active)
Method in brief: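 TMD8 ABC-DLBCL cells stably carrying doxycycline-inducible IkappaBalpha–green luciferase fusion plus unfused red luciferase; compounds 46 uM to 3 nM, 4 h at 37C with doxycycline. Corrected green/red luminescence ratio normalized to 10 uM MG-132 and basal cell wells; curves fitted.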

[5] = target: Beta-2 adrenergic receptor (Homo sapiens) (UniProt P07550); assay: qHTS validation assay of beta-arrestin-biased ligands of beta2-adrenergic receptor (AID 485366)
Sequence of Beta-2 adrenergic receptor (Homo sapiens) (P07550 whole entry, looked up): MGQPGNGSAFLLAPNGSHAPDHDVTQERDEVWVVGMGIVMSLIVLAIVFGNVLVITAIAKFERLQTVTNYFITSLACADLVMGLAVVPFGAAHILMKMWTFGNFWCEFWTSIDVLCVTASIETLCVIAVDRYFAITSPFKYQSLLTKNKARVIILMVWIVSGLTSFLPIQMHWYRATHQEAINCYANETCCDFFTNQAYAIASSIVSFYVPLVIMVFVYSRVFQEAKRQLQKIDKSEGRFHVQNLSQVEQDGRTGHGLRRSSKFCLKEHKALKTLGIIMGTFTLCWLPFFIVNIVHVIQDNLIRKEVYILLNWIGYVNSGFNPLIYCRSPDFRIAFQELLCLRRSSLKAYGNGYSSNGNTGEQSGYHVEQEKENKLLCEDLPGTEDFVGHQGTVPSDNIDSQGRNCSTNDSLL
Method in brief: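 Agonist activity is measured as luciferase luminescence downstream of beta-arrestin recruitment to recombinant beta2-AR in Tango cells. Exposure lasts 18 hr at 37 degrees C, and curves are categorized by r2, response size and activity.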

[6] = target: ATP-dependent 6-phosphofructokinase (Trypanosoma brucei brucei) (UniProt O15648); assay: qHTS Validation Assay to Find Inhibitors of T. brucei phosphofructokinase (AID 485368); also: potency is read from the fitted curve at half-maximal effect
Sequence of ATP-dependent 6-phosphofructokinase (Trypanosoma brucei brucei) (O15648 whole entry, looked up): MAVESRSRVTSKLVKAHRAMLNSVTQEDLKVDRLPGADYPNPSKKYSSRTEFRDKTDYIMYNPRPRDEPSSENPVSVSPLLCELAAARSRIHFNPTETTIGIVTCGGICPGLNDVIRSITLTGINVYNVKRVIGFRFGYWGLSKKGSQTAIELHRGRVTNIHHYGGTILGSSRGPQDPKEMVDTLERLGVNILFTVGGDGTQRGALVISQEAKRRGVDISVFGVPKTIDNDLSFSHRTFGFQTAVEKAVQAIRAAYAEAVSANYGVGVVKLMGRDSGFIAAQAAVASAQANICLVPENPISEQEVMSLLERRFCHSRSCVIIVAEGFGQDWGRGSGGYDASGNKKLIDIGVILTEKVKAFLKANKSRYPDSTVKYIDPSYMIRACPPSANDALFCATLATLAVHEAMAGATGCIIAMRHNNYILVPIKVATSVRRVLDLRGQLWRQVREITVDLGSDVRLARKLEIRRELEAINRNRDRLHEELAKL
Method in brief: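 Inhibition derived from concentration-response curves of luminescence, ranked by r2, response size and curve class; the underlying reaction used 1.25 nM PFK, 0.1 mM ATP and 0.5 mM F6P, 45 min, room temperature.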

[7] = target: Thioredoxin reductase 1, cytoplasmic (Rattus norvegicus) (UniProt O89049); assay: qHTS Assay for Substrates of Mammalian Selenoprotein Thioredoxin Reductase 1 (TrxR1) (AID 488772);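 also: series mostly up to about 57 µM; a drop in NADPH fluorescence below the no-compound background marks a TrxR1 substrate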
Sequence of Thioredoxin reductase 1, cytoplasmic (Rattus norvegicus) (O89049 whole entry, looked up): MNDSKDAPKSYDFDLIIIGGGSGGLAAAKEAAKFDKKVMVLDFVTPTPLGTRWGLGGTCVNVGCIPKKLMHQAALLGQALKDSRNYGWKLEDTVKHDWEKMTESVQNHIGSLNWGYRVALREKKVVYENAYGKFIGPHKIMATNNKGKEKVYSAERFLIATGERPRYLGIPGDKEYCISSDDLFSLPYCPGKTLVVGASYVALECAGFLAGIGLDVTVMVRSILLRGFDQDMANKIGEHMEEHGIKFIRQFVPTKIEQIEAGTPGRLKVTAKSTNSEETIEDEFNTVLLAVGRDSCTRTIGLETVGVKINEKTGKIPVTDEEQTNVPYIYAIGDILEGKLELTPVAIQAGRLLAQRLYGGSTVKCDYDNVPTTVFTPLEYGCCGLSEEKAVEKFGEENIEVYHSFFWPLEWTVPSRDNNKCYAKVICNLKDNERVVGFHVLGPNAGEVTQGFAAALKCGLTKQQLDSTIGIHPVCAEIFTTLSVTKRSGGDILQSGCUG
Method in brief: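 In this dual-purpose format, potential substrates are identified from the first fluorescence read after selenite addition, not from the 8-minute delta. Rat enzyme is preincubated with NADPH and then with compound at ~22 deg C.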

[8] = target: Thioredoxin reductase 1, cytoplasmic (Rattus norvegicus) (UniProt O89049); assay: qHTS Assay for Inhibitors of Mammalian Selenoprotein Thioredoxin Reductase 1 (TrxR1) (AID 488773); conditions: Potency: inhibition;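 also: drop in NADPH fluorescence over an 8 min run after selenite addition; series mostly up to about 57 µM; nearly all actives have a fitted effect of over 40% in size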
Method in brief: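 Inhibition is scored from the loss of NADPH fluorescence between first and last reads of an 8-min kinetic run. Selenite (400 uM) was the substrate, added after 15 min compound preincubation at room temperature.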

[9] = target: M-phase phosphoprotein 8 (Homo sapiens) (UniProt Q99549); assay: qHTS Validation Assay for Inhibitors for MPP8 Chromodomain Interactions with Methylated Histone Tails (AID 488949); also: nearly all actives have a fitted effect of over 55% in size; also: potency is read from the fitted curve at half-maximal effect
Sequence of M-phase phosphoprotein 8 (Homo sapiens) (Q99549 whole entry, looked up): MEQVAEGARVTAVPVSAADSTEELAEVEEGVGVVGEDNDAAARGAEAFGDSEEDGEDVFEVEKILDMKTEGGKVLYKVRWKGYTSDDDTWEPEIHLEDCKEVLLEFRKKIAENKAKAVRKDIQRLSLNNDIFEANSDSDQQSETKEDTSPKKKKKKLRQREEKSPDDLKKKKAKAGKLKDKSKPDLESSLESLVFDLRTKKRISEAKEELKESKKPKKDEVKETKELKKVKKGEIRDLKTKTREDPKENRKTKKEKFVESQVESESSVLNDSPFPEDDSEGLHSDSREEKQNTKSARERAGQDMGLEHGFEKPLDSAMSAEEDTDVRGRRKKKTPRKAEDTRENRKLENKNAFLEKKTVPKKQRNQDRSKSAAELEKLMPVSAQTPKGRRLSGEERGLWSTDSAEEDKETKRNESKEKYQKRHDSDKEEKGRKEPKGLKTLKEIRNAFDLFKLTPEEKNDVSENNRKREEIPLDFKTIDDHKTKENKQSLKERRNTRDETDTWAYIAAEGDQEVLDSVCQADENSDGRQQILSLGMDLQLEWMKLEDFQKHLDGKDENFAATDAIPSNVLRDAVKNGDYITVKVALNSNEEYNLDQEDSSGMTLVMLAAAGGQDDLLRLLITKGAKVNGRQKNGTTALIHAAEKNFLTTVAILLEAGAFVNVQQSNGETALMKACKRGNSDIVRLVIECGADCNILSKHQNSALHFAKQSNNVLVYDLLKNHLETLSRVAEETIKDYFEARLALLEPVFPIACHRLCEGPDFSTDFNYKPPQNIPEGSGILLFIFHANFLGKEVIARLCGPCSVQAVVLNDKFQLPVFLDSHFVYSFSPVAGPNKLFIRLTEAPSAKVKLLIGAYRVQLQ
Method in brief: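 Chemiluminescent proximity assay: histidine-tag capture via nickel acceptor beads, biotin peptide via streptavidin donor beads. Protein and peptide each at 50 nM, pH 7.4, with 30 min incubations at room temperature for complex formation, compound exposure and bead binding.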

[10] = target: Chromobox protein homolog 1 (Homo sapiens) (UniProt P83916); assay: qHTS Validation Assay for Inhibitors of HP1-beta Chromodomain Interactions with Methylated Histone Tails (AID 488953); also: nearly all actives have a fitted effect of over 50% in size; also: potency is read from the fitted curve at half-maximal effect
Sequence of Chromobox protein homolog 1 (Homo sapiens) (P83916 whole entry, looked up): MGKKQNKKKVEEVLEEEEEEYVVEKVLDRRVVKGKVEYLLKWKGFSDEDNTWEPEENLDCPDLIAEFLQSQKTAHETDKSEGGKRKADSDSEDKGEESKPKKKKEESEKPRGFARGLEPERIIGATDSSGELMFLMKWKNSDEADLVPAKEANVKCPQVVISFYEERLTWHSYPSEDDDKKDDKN
Method in brief: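 Disruption of preformed HP1-beta:H3K9me3 peptide complexes (both 50 nM, PBS pH 7.4 with 0.01% Tween-20) is measured by AlphaScreen after 30 min compound exposure at room temperature, using streptavidin donor and nickel chelate acceptor beads at 10 ug/mL final.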

[11] = target: Methanococcus maripaludis chaperonin (MmCpn) (UniProt Q6LX38); assay: High-Throughput Screening for Modulators of Cytosolic Chaperonin Activity: MmCpn Primary Screen (AID 488978)
Method in brief: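 HTRF readout (320 nm excitation, 590/665 nm emission) of ADP generated by 50 nM MmCpn hydrolysing 30 uM ATP during 10 min at 37C; compound preincubated 5 min RT.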

[12] = target: D(1A) dopamine receptor (Homo sapiens) (UniProt P21728); assay: HTS Assay for Allosteric Agonists of the Human D1 Dopamine Receptor: Primary Screen for Agonists (AID 488981)
Sequence of D(1A) dopamine receptor (Homo sapiens) (P21728 whole entry, looked up): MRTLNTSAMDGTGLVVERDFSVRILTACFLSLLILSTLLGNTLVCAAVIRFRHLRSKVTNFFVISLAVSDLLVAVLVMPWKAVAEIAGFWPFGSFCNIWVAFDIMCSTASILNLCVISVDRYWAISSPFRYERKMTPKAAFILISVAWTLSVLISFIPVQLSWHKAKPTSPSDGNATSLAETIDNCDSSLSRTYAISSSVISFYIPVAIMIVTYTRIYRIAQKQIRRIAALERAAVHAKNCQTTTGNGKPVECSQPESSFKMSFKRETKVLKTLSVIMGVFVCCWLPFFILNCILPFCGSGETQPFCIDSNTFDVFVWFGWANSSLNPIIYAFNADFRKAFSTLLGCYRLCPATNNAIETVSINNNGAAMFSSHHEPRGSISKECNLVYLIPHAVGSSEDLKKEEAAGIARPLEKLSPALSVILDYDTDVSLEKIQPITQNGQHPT
Method in brief: (§1)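 Tetracycline-induced HEK293 Trex D1 cells with forced coupling to calcium, loaded with no-wash calcium dye; kinetic fluorescence read 180 s after compound addition for agonism, then a further 180 s after an EC20 dopamine challenge for potentiation.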

[13] = target: D(1A) dopamine receptor (Homo sapiens) (UniProt P21728); assay: HTS Assay for Allosteric Agonists of the Human D1 Dopamine Receptor: Primary Screen for Potentiators (AID 488982)
Method in brief: as §1

[14] = target: D(1A) dopamine receptor (Homo sapiens) (UniProt P21728); assay: HTS Assay for Allosteric Agonists of the Human D1 Dopamine Receptor: Primary Screen for Antagonists (AID 488983);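 also: calcium flux response to an EC80 dopamine challenge measured with no-wash dye; nearly all actives have a fitted effect of over 65% in size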; also: potency is read from the fitted curve at half-maximal effect
Method in brief: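 Kinetic fluorescence at 1 cycle/sec tracked intracellular calcium in force-coupled, tetracycline-inducible HEK293 T-REx D1 cells. Loss of response to an EC80 dopamine dose, given 180 s after compound, marked antagonists.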

[15] = Quantitative high throughput screen for delayed death inhibitors of the malarial parasite plastid, 96 hour incubation (AID 488745); also: nearly all actives have a fitted effect of over 70% in size; also: potency is read from the fitted curve at half-maximal effect
Method in brief: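 Readout is firefly luciferase luminescence from an integrated reporter in P. falciparum; lower signal marks inhibited growth. Cultures at 2% hematocrit and 0.1% parasitemia were treated with compound across two generations (96 h, 37 C, 5% CO2).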

[16] = Quantitative high throughput screen for delayed death inhibitors of the malarial parasite plastid, 48 hour incubation (AID 488752); also: nearly all actives have a fitted effect of over 65% in size; also: potency is read from the fitted curve at half-maximal effect
Method in brief: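 First, compound was pinned into RPMI 1640 medium containing 0.5% Albumax. Next, reporter-parasite-infected erythrocytes were added to 2% hematocrit and 0.1% parasitemia. After 48 h at 37 C under 5% CO2, luciferase detection reagent was added and luminescence read.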

[17] = target: Transient receptor potential cation channel subfamily V member 1 (Homo sapiens) (UniProt Q8NER1); assay: HTS Assay for Compounds that Act as Enhancers of the Vanilloid Receptor 1 (AID 488979)
Method in brief: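 TRPV1 cells loaded with Fluo-8 calcium dye; compound added and Ca2+ signal (ex 480/em 520 nm) followed 3 min, then capsaicin at EC20 added and read 2 more min to detect enhancement.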

[18] = target: Thyrotropin receptor (Homo sapiens) (UniProt P16473); assay: qHTS Assay for Antagonists of the Thyroid Stimulating Hormone Receptor (AID 488980); also: series mostly up to about 58 µM
Sequence of Thyrotropin receptor (Homo sapiens) (P16473 whole entry, looked up): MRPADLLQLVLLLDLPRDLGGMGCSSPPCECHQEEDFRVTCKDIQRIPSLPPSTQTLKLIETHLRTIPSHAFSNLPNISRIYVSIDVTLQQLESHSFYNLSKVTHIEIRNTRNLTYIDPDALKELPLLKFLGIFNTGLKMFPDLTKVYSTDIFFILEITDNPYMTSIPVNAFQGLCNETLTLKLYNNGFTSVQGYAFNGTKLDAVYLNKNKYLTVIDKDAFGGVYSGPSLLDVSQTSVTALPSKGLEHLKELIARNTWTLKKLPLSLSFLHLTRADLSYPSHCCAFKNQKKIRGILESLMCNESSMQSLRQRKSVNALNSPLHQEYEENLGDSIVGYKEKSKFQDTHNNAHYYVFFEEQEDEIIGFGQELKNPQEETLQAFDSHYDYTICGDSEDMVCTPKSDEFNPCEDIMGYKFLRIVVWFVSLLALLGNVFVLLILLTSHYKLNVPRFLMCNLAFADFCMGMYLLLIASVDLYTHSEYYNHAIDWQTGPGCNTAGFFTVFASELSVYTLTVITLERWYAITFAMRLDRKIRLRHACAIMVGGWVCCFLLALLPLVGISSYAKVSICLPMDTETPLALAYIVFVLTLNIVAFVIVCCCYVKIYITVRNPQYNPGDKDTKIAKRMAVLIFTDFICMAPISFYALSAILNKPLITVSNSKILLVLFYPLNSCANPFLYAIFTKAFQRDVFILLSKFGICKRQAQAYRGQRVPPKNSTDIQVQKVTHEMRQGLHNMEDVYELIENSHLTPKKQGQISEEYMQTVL
Method in brief: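 Inhibition of TSH-stimulated cAMP accumulation was quantified by homogeneous time-resolved FRET in TSHR-transfected HEK293 cells. Agonist: TSH, 4 nM final (EC80).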

[19] = target: Flap endonuclease 1 (Homo sapiens) (UniProt P39748); assay: qHTS Validation Assay for the Inhibitors of Human Flap endonuclease 1 (FEN1) (AID 488816)
Method in brief: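 Enzyme reagent 10 nM; cpds pinned; 15 min RT preinc.; substrate 50 nM final; reads t=0 and 15 min; no-enzyme buffer wells as neg. control; normalized data, 4-parameter Hill fit.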

Measured: Potency

C[N+](C)(C)CCOP(=O)(O)OP(=O)([O-])OC[C@H]1O[C@@H](n2ccc(N)nc2=O)[C@H](O)[C@@H]1O
inactive: [1] | [2] | [3] | [4] | [5] | [6] | [7] | [8] | [9] | [10] | [11] | [12] | [13] | [14]

CCN(CC)c1ncnc2c1ncn2[C@@H]1O[C@H](COP(=O)(O)OP(=O)(O)C(Br)(Br)P(=O)(O)O)[C@@H](O)[C@H]1O
inactive: [1] | [2] | [3] | [4] | [5] | [6] | [7] | [8] | [10] | [11] | [12] | [13] | [14]

c1cnc2c(c1)ccc1cccnc12
active: [15] 1.85 µM | [16] 2.94 µM
inactive: [1] | [2] | [3] | [4] | [5] | [7] | [8] | [9] | [10] | [11] | [17] | [18] | [12] | [13] | [14]

CN(C)C(N)=NCCC[C@H](N)C(=O)O
inactive: [1] | [2] | [3] | [4] | [5] | [6] | [15] | [16] | [7] | [8] | [9] | [10] | [11] | [17] | [18] | [12] | [14]

CC(C)ON([C@@H](C(=O)NO)C(C)C)S(=O)(=O)c1ccc(-c2ccccc2)cc1
inactive: [1] | [2] | [3] | [4] | [5] | [6] | [7] | [8] | [19] | [9] | [11] | [12] | [13] | [14]

CC(C)NC[C@H](O)COc1cccc2[nH]ccc12
inactive: [1] | [2] | [3] | [4] | [5] | [15] | [16] | [7] | [8] | [11] | [17] | [12] | [13]

NC(=S)NCCC[C@H](N)C(=O)O
active: [6] 19 µM | [10] 10 µM
inactive: [1] | [2] | [3] | [4] | [5] | [7] | [8] | [9] | [11] | [14]

NC(=O)C(=O)O
inactive: [1] | [2] | [3] | [4] | [5] | [6] | [15] | [16] | [7] | [8] | [19] | [9] | [10] | [11] | [17] | [12] | [13]

CN(C)CCC(c1ccc(Cl)cc1)c1ccccn1 (stereo not drawn)
inactive: [1] | [2] | [3] | [4] | [5] | [15] | [16] | [7] | [8] | [19] | [9] | [10] | [11] | [17] | [18] | [12]

CN1C2CC(OC(=O)[C@H](CO)c3ccccc3)CC1C1OC12 (stereo partly drawn)
inactive: [1] | [2] | [3] | [4] | [5] | [6] | [8] | [10] | [11] | [12] | [13] | [14]

N=c1ccn2c(n1)O[C@H]1[C@H](O)[C@@H](CO)O[C@H]12
inactive: [1] | [2] | [3] | [4] | [5] | [6] | [7] | [8] | [19] | [9] | [10] | [11] | [14]

CC(=O)SCC[N+](C)(C)C
inactive: [1] | [2] | [3] | [4] | [5] | [6] | [16] | [7] | [8] | [9] | [10] | [11] | [17] | [12] | [13]

O=c1[nH]c2cc([N+](=O)[O-])c([N+](=O)[O-])cc2[nH]c1=O
inactive: [1] | [2] | [3] | [4] | [5] | [6] | [7] | [8] | [9] | [10] | [11] | [17] | [12] | [13] | [14]

O=C(O)CNC(=O)C(CS)Cc1ccccc1 (stereo not drawn)
inactive: [1] | [2] | [3] | [4] | [5] | [6] | [15] | [16] | [7] | [8] | [19] | [10] | [11] | [17] | [12] | [13]

O=C(O)/C=C/C(O)c1ccc(Cl)cc1 (stereo not drawn)
inactive: [1] | [2] | [3] | [4] | [5] | [6] | [16] | [7] | [9] | [10] | [11] | [17] | [18] | [12] | [14]

CN=c1nc(-c2ccccc2)n(-c2ccccc2)s1
active: [2] 26.7 µM | [6] 10.7 µM | [9] 4.47 µM | [10] 12.6 µM | [14] 11.2 µM
inactive: [1] | [3] | [4] | [5] | [15] | [7] | [19] | [11] | [17] | [18] | [12] | [13]

COc1cccc(C(=O)NCCN2CCN(c3ccc(Cl)cc3)CC2)c1
inactive: [1] | [2] | [3] | [4] | [5] | [6] | [15] | [7] | [8] | [19] | [9] | [10] | [11] | [17] | [18] | [12] | [14]
